Data as given in PubChem BioAssay (Tox21).
Records with an inconclusive call do not appear. Calls of active or inactive are those of the source. Calls come from the whole dose curve; as a rule, active = well fitted cell-killing curve with a large enough effect in the repeat runs; inconclusive = weak or mixed curves; inactive = flat fitted curve, though single readings scatter.

Experiment: qHTS assay to identify small molecule antagonists of the estrogen related receptor (ERR) signaling pathway from Tox21 library - cell viability counter screen (AID 1224834); note: nearly all actives have a fitted effect of over 30% in size
Details: ERR reporter cells viability, CellTiter-Fluor, 17.5 h; series mostly up to 92.4 µM; viability change, negative = cytotoxic: at the top concentration
From the text: National Center for Advancing Translational Sciences [NCATS]
NIH Chemical Genomics Center [NCGC]
U.S. Environmental Protection Agency [EPA]
National Institutes of Environmental Health Sciences [NIEHS]
National Toxicology Program [NTP]
U.S. Food and Drug Administration [FDA]
Estrogen related receptors (ERRs), the first orphan nuclear receptors discovered, play an important role in the control of cellular energy metabolism. ERRs are required for high-energy production in response to the environmental challenges. ERR-alpha was also identified as an adverse marker for breast cancer progression; ERR-alpha-positive tumors have a poor prognosis. To screen and to identify environmental compounds that perturb the ERR signaling pathways could provide valuable information for potential therapeutic or preventive measures in the treatment of metabolic disease. To differentiate true ERR antagonists or agonist from cytotoxic substances, the assay is multiplexed with cell viability assay.
Tox21 Assay Protocol Summary:
The ERR cells were dispensed at 2,000 cells/5 ul/well in 1536-well white plates using a Multidrop dispenser. After the assay plates were incubated at a 37 C/5% CO2 incubator for 6 hours, 23 nL of compounds dissolved in DMSO, positive and negative controls or DMSO only was transferred to the assay plate by a pin tool. The plates were incubated at 37 C for 17.5 hours. 1 ul/well of CellTiter-Fluor reagent was added into the assay plates using a Flying Reagent Dispenser. After 30-minute incubation at 37 C/5% CO2, the fluorescence intensity in the plates was measured using a ViewLux plate reader.
% is set by controls: 0 for no effect and ±100 for the full control effect; potency is the fitted concentration of half-maximal effect.

Compound	viability change, negative = cytotoxic	Potency
O=NN1CCNCC1	3.74% (inactive)	
ClP(Cl)(Cl)(Cl)Cl	0.221% (inactive)	
CCOP(=O)(OCC)SCCSCC		inactive
C[C@H]1CNCCc2ccc(Cl)cc21	-0.185% [at 42.5 µM] (inactive)	
CCOc1nc(F)cc2nc(S(=O)(=O)Nc3c(Cl)cccc3Cl)nn12	-3.82% (inactive)	
CCCCNP(N)(N)=S	-3.99% (inactive)	
CCCCCCC#N	-0.198% (inactive)	
Clc1cc(Cl)c(Cl)c(Cl)c1	6.18% (inactive)	
COP(=S)(Oc1cc(Cl)c(Br)cc1Cl)c1ccccc1 (stereo not given)	-1.7% (inactive)	
NC(=O)C(Cl)(Cl)Cl	-3.12% (inactive)	
CCOP(=S)(OCC)Oc1cc(Cl)c(Br)cc1Cl	0.277% (inactive)	
CN1C(=O)NC(=O)C(C)(C2=CCCCC2)C1=O (stereo not given)	-2.68% [at 42.5 µM] (inactive)	
CC(Cl)Cl	-8.51% (inactive)	
C=CCC1([C@H](C)CCC)C(=O)NC(=O)NC1=O	2.89% (inactive)	
CC(=O)C(C)(C)C	-0.259% (inactive)	
O=C(C(Cl)(Cl)Cl)C(Cl)(Cl)Cl	5.88% (inactive)	
CCOP(=S)(OCC)SCSCC	8.1% (inactive)	
Cc1ccccc1CCl	1.09% (inactive)	
CC(C)=CCOc1c2occc2cc2ccc(=O)oc12	-10% [at 42.5 µM] (inactive)	
O=C1c2ccccc2C(=O)C1C(=O)C(c1ccccc1)c1ccccc1	-6.98% [at 42.5 µM] (inactive)	

Compound	viability change, negative = cytotoxic	Potency
O=[N+]([O-])c1cc(C(F)(F)F)cc([N+](=O)[O-])c1Cl		34.5 µM (active)
CCBr	2.46% (inactive)	
ClC=C(Cl)Cl	0.0169% (inactive)	
CC(=O)[C@H]1CC[C@H]2[C@@H]3CC[C@H]4C[C@](C)(O)CC[C@]4(C)[C@H]3CC[C@]12C	1.98% [at 42.5 µM] (inactive)	
CC(C)(C)c1cc([N+](=O)[O-])cc([N+](=O)[O-])c1O		15.3 µM (active)
O=C(N[C@H](c1ccccc1)[C@@H]1CN2CCC1CC2)c1c(Cl)ccc(C(F)(F)F)c1Cl		49.3 µM (active)
CCCCCC[N+](=O)[O-]	3.34% (inactive)	
CCOP(=O)(OCC)Oc1ccc([N+](=O)[O-])cc1	-13.9% (inactive)	
CC(C)N(CCC(C(N)=O)(c1ccccc1)c1ccccn1)C(C)C (stereo not given)	0.0099% [at 42.5 µM] (inactive)	
COc1nn(C(=O)NS(=O)(=O)c2ccccc2OC(F)(F)F)c(=O)n1C	0.829% (inactive)	
COP(=S)(OC)Oc1cc(Cl)c(I)cc1Cl	-0.19% (inactive)	
COCC(C)N(C(=O)CCl)c1c(C)csc1C (stereo not given)	-6.81% (inactive)	
CC(C)(Cl)[N+](=O)[O-]	0.16% (inactive)	
CC(Cl)C(C)Cl (stereo not given)	-0.277% (inactive)	
Cc1c(F)c(F)c(COC(=O)C2C(/C=C(\Cl)C(F)(F)F)C2(C)C)c(F)c1F (stereo not given)	-1.88% (inactive)	
COP(=S)(OC)Oc1ccc([N+](=O)[O-])cc1Cl		48.6 µM (active)
Cl/C=C\Cl	-0.466% (inactive)	
CCOP(O)OCC	-1.3% (inactive)	
O=C(Nc1ccccc1)Nc1ccnc(Cl)c1		43.3 µM (active)
CCOP(=S)(Oc1ccc([N+](=O)[O-])cc1)c1ccccc1 (stereo not given)	-0.299% (inactive)	
